Assay outcomes (PubChem)
PrP 5UTR inh – suppresses PrP 5' UTR mRNA reporter expression | 340,000 compounds, 0.35% hits | AID 488862 | cell-based PrP 5' UTR mRNA reporter, plate reader | inhibition, % (concentration not given with the values); in the data active = inhibition above about 52%
BJeLR viability – kills HRASV12-expressing BJeLR cells; BJeLR (HRASV12) viability, CellTiter-Glo ATP luminescence, 48 h; inhibition, % (no concentration beside the values); 300,000 compounds, 0.17% hits; AID 1554; in the data active = inhibition above about 50%; inconclusive = no clear call, values can overlap the other calls
PrPC TRFRET – inhibitors of human cell surface prion protein PrPC | P04156 | TR-FRET read-out | inhibition, % at 13.8 µM | 370,000 compounds, 0.43% hits; in the data active = inhibition above about 24%
VHR inh abs – blocks human VHR1 dual specificity phosphatase | recombinant VHR phosphatase, pNPP absorbance | 290,000 compounds, 0.52% hits | inhibition, % at 13.3 µM; in the data active = inhibition above about 50%
Target sequence (P51452 whole entry, looked up): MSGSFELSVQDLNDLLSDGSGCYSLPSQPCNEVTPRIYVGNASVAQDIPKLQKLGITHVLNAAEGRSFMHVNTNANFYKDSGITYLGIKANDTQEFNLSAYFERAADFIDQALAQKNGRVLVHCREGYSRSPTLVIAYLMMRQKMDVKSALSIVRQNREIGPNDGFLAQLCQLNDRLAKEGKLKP
PfHsp40 rescue – compounds rescuing yeast from Plasmodium falciparum HSP40 toxicity | S. cerevisiae expressing PfHsp40, growth rescue, ATP luminescence | 340,000 compounds, 0.68% hits | growth rescue, % at 12.5 µM | AID 504582; in the data active = growth rescue above about 28%, passing the limit was not always enough; inconclusive = no clear call, values can overlap the other calls;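 also: yeast W303a lacking pdr1 and pdr3 grown in galactose medium; growth measured after three days at 30 °C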
MazF activator – MazEF (E. coli) toxin RNase activation | FAM/BHQ RNA-DNA oligo cleavage fluorescence, 5 h | activation, % at 20 µM | 350,000 compounds, 0.32% hits; in the data active = activation above about 50%
Target sequence (P0AE70 whole entry, looked up): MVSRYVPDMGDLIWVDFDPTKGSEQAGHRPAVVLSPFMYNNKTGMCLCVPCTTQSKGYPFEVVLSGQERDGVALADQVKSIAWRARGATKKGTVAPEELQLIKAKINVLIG
Each line names hits and unclear results; the compound was inactive in the other large screens. Shown are actives, neighbours in structure and some others; about 2.1% of the full set was active somewhere.

O=C(N/N=C/c1cn(-c2ccccc2)nc1-c1cccs1)c1ccccc1F	PfHsp40 rescue 201 (no result: PrPC TRFRET)
Clc1ccc(/C=C/c2nc3ccccc3[nH]2)cc1	MazF activator 67.5
COCCCNC(=O)c1ccc2c3c(onc13)-c1ccccc1C2=O	BJeLR viability 51 (no result: PrPC TRFRET)
C/C(=N\Nc1ncnc2sc(C)c(C)c12)c1ccccn1	BJeLR viability 80
Cc1ccc2[nH]c(=O)c(CN(Cc3cccs3)Cc3nnnn3CC3CCCO3)cc2c1 (stereo not drawn)	PfHsp40 rescue 105.2
Oc1ccc(N=Nc2ccc3ccccc3c2)cc1	PfHsp40 rescue 72
COc1cc(/C=C2/C(=O)N(C)C(=S)N2C)ccc1OCc1cccc(F)c1	MazF activator 66
O=C(Nc1ccc(Nc2ccccc2)cc1)C(Cl)(Cl)Cl	PfHsp40 rescue 33
COc1cc2[nH]c(=O)n(Cc3ccc(C(=O)NC4CCCC4)cc3)c(=O)c2cc1OC	MazF activator 87.5
CCN1CCCC1CN(Cc1cc2c(C)cc(C)cc2[nH]c1=O)C(=O)NC1CCCCC1 (stereo not drawn)	MazF activator 59
O=C(NC1CCCC1)c1ccc(Cn2c(=O)[nH]c3ccsc3c2=O)cc1	PfHsp40 rescue 50.8
O=C(NC(=S)N1CCOCC1)C12CC3CCC(CC(C3)C1)C2	none
OC(c1cccc(OCc2ccccc2)c1)c1nnc(-c2ccccc2)o1 (stereo not drawn)	none
CC(C)=CCc1c(O)cc2c(=O)c3ccc(O)cc3oc2c1O	PfHsp40 rescue 147 (no result: VHR inh abs)
COc1cccc(/C=N/n2c(C3CCCCC3)n[nH]c2=S)c1O	none
C=C1/C=C(\C)C(C)(O)CC(O)CC(=O)C(O)C(O)C(C)CC(C)OC(=O)/C(C)=C/CC/C=C/C(OC)C(O)CC(C)C1 (stereo not drawn)	none (no result: BJeLR viability, PrPC TRFRET, VHR inh abs)
COC(=O)Cn1nc(-c2ccccc2)c2cccc(C(F)(F)F)c21	none (no result: PrP 5UTR inh, BJeLR viability, VHR inh abs, PfHsp40 rescue, MazF activator)
Cc1nc2c(ccc3nc(NC(=O)Cc4ccccc4)sc32)s1	PfHsp40 rescue 29
COC(=O)C1=C(c2ccc(OC(F)(F)F)cc2)C[C@@H]2CC[C@H]1N2C(=O)N1CCC(C)CC1	PfHsp40 rescue 41 (no result: BJeLR viability, VHR inh abs)
CCCCCCNC(=O)C(C#N)c1nc2ccccc2nc1N1CCCC1 (stereo not drawn)	MazF activator 370
S=c1[nH]nc(COc2ccccc2)n1Cc1ccccc1	none
CCC1CCCCN1CCCNC(=O)C1CCCN(c2ncnc3c2nc2n3CCCCC2)C1 (stereo not drawn)	VHR inh abs 57
O=[N+]([O-])c1ccccc1/C=N/Nc1nnc(-c2ccccc2)c(-c2ccccc2)n1	PfHsp40 rescue 42
CCCC(C(=O)NC1CCCC1)N(Cc1ccc2c(c1)OCO2)C(=O)c1snc(C(N)=O)c1N (stereo not drawn)	none
O=C1NC(=S)N/C1=C/c1cccc([N+](=O)[O-])c1	PfHsp40 rescue 61
COc1ccccc1N(C)S(=O)(=O)c1ccc(Cl)c(C(=O)NNC(=O)c2ccccc2O)c1	PfHsp40 rescue 218
Cc1ccc(S(=O)(=O)/N=C2/C=C(Sc3ncn[nH]3)C(=O)c3ccccc32)cc1	PfHsp40 rescue 119 (no result: BJeLR viability, PrPC TRFRET)
CC(C)(C)n1nc(-c2ccc(Cl)cc2)c2c(N)ncnc21	PfHsp40 rescue 310.7
Cc1ccc2c(C(=O)CN3CCCCC3CCO)c(C)[nH]c2c1 (stereo not drawn)	none
O=C(Nc1ccc(-c2nnco2)cc1)c1ccccc1	none
C=CCOc1nc2c(c(=O)n(C)c(=O)n2C)n1Cc1ccccc1Cl	none
Cc1ccc(/C=C2\SC(=S)N(CCC(=O)NCCCN3CCOCC3)C2=O)cc1	none
O=C(c1ccco1)N1CCN(C(=O)c2ccccc2OCc2ccc(Cl)cc2)CC1	PfHsp40 rescue 253 (no result: VHR inh abs)
CC(=O)N1N=C(c2ccco2)CC1c1ccco1 (stereo not drawn)	none
Oc1c(C(Nc2cccc(C(F)(F)F)c2)c2cccnc2)ccc2cccnc12 (stereo not drawn)	PfHsp40 rescue 381.8
CC1CN(c2ccccc2)c2nc3c(c(=O)[nH]c(=O)n3C)n2C1 (stereo not drawn)	none (no result: VHR inh abs)
C/C(CC(C)C)=N\NC(=O)Nc1ccccc1	VHR inh abs 51
COC(=O)c1sccc1NC(=O)Nc1cccc(C)c1	VHR inh abs 50
FC(F)(F)c1cc(CCN2C(=S)NC[C@@H]2Cc2ccccc2)cc(C(F)(F)F)c1	PfHsp40 rescue 48
CNC(=O)C[C@H]1C(=O)N(c2ccccc2)C[C@@H]1CSC	none (no result: PrP 5UTR inh, BJeLR viability, VHR inh abs, PfHsp40 rescue)
COc1cc(-c2cc[n+](C)cc2)ccc1O	PfHsp40 rescue 67 (no result: VHR inh abs)
C/C(=N/Nc1ccc(C(=O)O)cc1)c1ccc2c(c1)Nc1ccccc1S2	none (no result: BJeLR viability, VHR inh abs)
Nc1[nH]c(C(=O)c2ccccc2)c(-c2cccc3ccccc23)c1C(=O)c1c(-c2ccccc2)[nH]c2ccccc12	none (no result: PrP 5UTR inh, BJeLR viability, VHR inh abs, PfHsp40 rescue, MazF activator)
CCc1ccc(OCc2n[nH]c(=S)n2C(C)CCCC(C)C)cc1 (stereo not drawn)	PfHsp40 rescue 57
COc1cccc(C(O)c2nc(-c3cccc4cccnc34)cs2)c1 (stereo not drawn)	none (no result: PrP 5UTR inh, BJeLR viability, VHR inh abs, PfHsp40 rescue, MazF activator)
N#Cc1c(-c2ccc(Cl)cc2)n(O)c2ccccc12	PfHsp40 rescue 284 (no result: BJeLR viability, PrPC TRFRET, VHR inh abs)
CC1CCN(S(=O)(=O)N2CCC(C(=O)NCc3ccc(F)cc3Cl)CC2)CC1	none (no result: PrP 5UTR inh, BJeLR viability, VHR inh abs, PfHsp40 rescue)
COc1cccc(NC(=O)c2cnn(-c3ccccc3)c2C)c1	none
O=c1c2ccccc2c(C=Nc2ccccc2O)c(O)n1-c1nccs1	MazF activator 278.2
COCCn1c(=O)[nH]c2cc(C(=O)Nc3cc(C)cc(C)c3)ccc2c1=O	none
C[n+]1c(/C=C/c2ccc(O)cc2)ccc2ccccc21	none
O=C(CN1C(=O)/C(=C/c2cccc(Br)c2)SC1=S)NCCCN1CCOCC1	none
Oc1cccc(C(Nc2nccs2)c2ccc3cccnc3c2O)c1 (stereo not drawn)	PfHsp40 rescue 215.3
O=C(N/N=C/c1cn(-c2ccccc2)nc1-c1cc2ccccc2o1)c1cccnc1	none
CSc1ccccc1-c1cnc(NC(C)=O)cn1	none (no result: PrP 5UTR inh, BJeLR viability, VHR inh abs, PfHsp40 rescue, MazF activator)
CC(C)CCNC(=O)c1nn(Cc2ccccc2)c(=O)c2ccccc12	none
COc1cc2nc(N3CCN(C(=O)[C@H]4COc5ccccc5O4)CC3)nc(N)c2cc1OC	none
Cc1ccc(CN2CCN(Cc3ccc4cccc(F)c4n3)CC2CCO)cc1 (stereo not drawn)	none
COc1cc(C2NC(=O)NC(C)=C2C(C)=O)ccc1O (stereo not drawn)	MazF activator 83 (no result: PrP 5UTR inh)
C=CCC1c2cccc(C(=O)O)c2C(=O)N1c1ccc(Cl)cc1 (stereo not drawn)	PfHsp40 rescue 133.1
CCC(=O)N(C(=O)CC)N1CCN(c2ccncc2S(=O)(=O)N2CCCCC2)CC1	none
CC1=C/C(=N\OS(=O)(=O)c2ccccc2)C(C(C)C)=CC1=O	PfHsp40 rescue 46 (no result: BJeLR viability, PrPC TRFRET)
COc1cccc(/C=N/Nc2nc(Nc3ccc([N+](=O)[O-])cc3)nc(N3CCCC3)n2)c1O	none
